Screens (PubChem BioAssay)
Compounds with a hit are over-represented: about 18% of the library has one in this group of screens.
TDP1 cell noCPT: qHTS for Inhibitors of human tyrosyl-DNA phosphodiesterase 1 (TDP1): qHTS in cells in absence of CPT; DT40 Tdp1-/- hTDP1 cells, no CPT, ATP luminescence, 48 h; Potency, µM (series often up to 46.2 µM), actives largely listed as inhibitors; actives 15% (n = 420,000); AID 686978, 2013; note: nearly all actives have a fitted effect of over 55% in size
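Luminescent ATP content (CellTiter-Glo) served as the growth readout. Knockout chicken DT40 cells expressing human TDP1 were exposed to compounds without camptothecin for a minimum 48 hr at 37 °C.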
DT40 TDP1 CPT: growth inhibition of DT40 Tdp1-/-;hTDP1 cells with camptothecin (screen for TDP1 inhibitors) | chicken DT40 Tdp1-/-;hTDP1 cells + 20 nM CPT, ATP luminescence, 48 h | Potency, µM (doses to about 46.2 µM), most hits filed as inhibitors | actives 12% (n = 420,000) | AID 686979; note: nearly all actives have a fitted effect of over 55% in size
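Chicken DT40 Tdp1-/- cells stably complemented with human TDP1 were seeded at 400 cells/well in medium containing 20 nM camptothecin, exposed to pin-transferred compounds, and grown at 37 °C for at least 48 hr. Viability was read as ATP luminescence.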
HepG2 tox: kills HepG2 cells in TGF-b inhibitor counter-screen | HepG2 CAGA-GFP viability, ATP luminescence, 18 h | Potency, µM (top dose mostly 46.1 µM), actives largely listed as cytotoxic | actives 0.76% (n = 410,000)
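HepG2 CAGA-GFP cells (1000/well, DMEM with 1% FBS) received compound, then TGF-beta at 500 pg/mL final, and were incubated 18 hours at 37 degrees C. Viability was read by CellTiter-Glo luminescence. Media-only wells were set as complete cell-killing and DMSO as no toxicity.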
TDP1 block: inhibitors of human tyrosyl-DNA phosphodiesterase TDP1; recombinant TDP1, AlphaScreen DNA substrate cleavage; Potency, µM (top dose mostly 130 µM), usual class: inhibitors; Q9NUW8; actives 0.28% (n = 350,000); note: nearly all actives have a fitted effect of over 40% in size
Target sequence (Q9NUW8 whole entry, looked up): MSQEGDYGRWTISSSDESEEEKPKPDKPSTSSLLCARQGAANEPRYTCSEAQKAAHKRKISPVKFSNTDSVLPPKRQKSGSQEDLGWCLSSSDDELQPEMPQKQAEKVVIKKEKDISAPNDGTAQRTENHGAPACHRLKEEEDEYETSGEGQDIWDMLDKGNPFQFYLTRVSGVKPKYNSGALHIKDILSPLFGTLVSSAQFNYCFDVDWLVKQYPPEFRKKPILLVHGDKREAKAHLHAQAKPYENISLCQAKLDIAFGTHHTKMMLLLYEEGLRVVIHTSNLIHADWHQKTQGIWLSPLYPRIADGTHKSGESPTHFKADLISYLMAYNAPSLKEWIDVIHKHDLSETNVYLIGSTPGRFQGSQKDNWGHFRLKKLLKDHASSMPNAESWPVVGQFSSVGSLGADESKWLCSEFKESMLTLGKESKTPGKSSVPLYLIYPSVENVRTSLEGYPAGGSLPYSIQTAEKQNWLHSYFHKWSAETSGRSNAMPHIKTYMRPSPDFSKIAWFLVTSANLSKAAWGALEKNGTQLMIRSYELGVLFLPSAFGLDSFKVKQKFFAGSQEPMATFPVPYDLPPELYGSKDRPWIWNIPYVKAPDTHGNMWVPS
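E. coli-derived human Tdp1, 1 nM final. Cpd preinc 15 min RT; substrate 15 nM final, 5 min RT; AS bead mix 10 ug/ml final, 10 min RT. Signal loss = tyrosine-FITC cleavage. No-enzyme wells = max signal.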
IL-1B inflam inh: blocks inflammasome-driven IL-1 beta release. THP-1 LPS/ATP IL-1B secretion, AlphaLISA, 16 h; active compounds read low. activity change, % at 57.5 µM. actives 4.7% (n = 360,000). AID 743279; in the data active = activity change below about -50%; inconclusive = mostly about -30% to -49%
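THP-1 cells pretreated 1 hr with compounds (up to 57.5 uM final), then stimulated with LPS (250 ng/mL final) plus ATP (1.25 mM final); secreted IL-1B measured by AlphaLISA after 16 hr, decreased signal indicating inhibition.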
TGFb SMAD3 inh: TGF-b pathway inhibition; HepG2 CAGA-GFP TGF-b/SMAD3 reporter, GFP fluorescence, 18 h; TGF-beta stimulated, 500 pg/mL final; Potency, µM (top dose mostly 46.1 µM), usual class: inhibitors; actives 1.2% (n = 410,000); AID 588855; note: nearly all actives have a fitted effect of over 65% in size
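Read-out: total well GFP (ex488/em500-530) summed from mean per-cell fluorescence. Cells: HEPG2 CAGA-GFP, 1% FBS DMEM, 18 h at 37 degrees C with 500 pg/mL final TGF-beta. Unstimulated wells served as the full-inhibition control; stimulated DMSO wells = 0%.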
Numbers stand for hits; - = inactive; ? = inconclusive; . = no result given; [ ] = dose if it differs, or a comment. Unless noted, calls come from the whole dose curve; as a rule, active = well fitted curve in the direction sought with a large enough effect; inconclusive = small, poorly fitted or top-dose-only effect, or another doubt; inactive = no such curve, though single readings can be large; an effect the other way counts as inactive or inconclusive.

SMILES | TDP1 cell noCPT | DT40 TDP1 CPT | HepG2 tox | TDP1 block | IL-1B inflam inh | TGFb SMAD3 inh
CCOC(=O)N1CCN(C(=O)c2cc(COc3c(F)cccc3F)on2)CC1 | ? | ? | - | - | - | -
Oc1ccc(/C=N/n2c(COc3ccccc3)n[nH]c2=S)cc1O | ? | ? | - | . | - | -
O=[N+]([O-])c1cccc(/C=N/Nc2cc(N3CCOCC3)ncn2)c1 | ? | ? | - | . | -68 | -
Fc1ccc(N2CCN(c3ncnc4c3nnn4Cc3ccccc3Cl)CC2)cc1 | 14.6µM | ? | - | . | - | -
Cc1ccnc(NC(=O)c2cc3cc(F)ccc3s2)c1 | - | - | - | -[0.0935 µM] | ? | -
Cc1ccc([N+](=O)[O-])cc1NC(=O)CN(C(=O)c1ccc(Cl)cc1)C1CCCCC1 | 18µM | 21µM | - | - | - | -
CCOc1ccc(S(=O)(=O)Nc2cnc3ccccc3c2)cc1 | 18µM | 18µM | - | - | - | -
Nc1ccc(S(=O)(=O)N2CCN(S(=O)(=O)c3c(F)cccc3F)CC2)cc1 | . | . | . | - | . | .
O=C(CC1CCCC1)N1CCN(S(=O)(=O)c2cccc(Br)c2)CC1 | ? | 18µM | - | . | - | -
COc1ccc(N(Cc2cc3ccc(C)cc3[nH]c2=O)C(=O)c2ccco2)cc1 | 20.6µM | 23.1µM | - | - | - | -
O=C(CSc1nc2c([nH]c3ccccc32)c(=O)n1-c1ccccc1)Nc1ccccc1F | ? | ? | - | - | . | ?
COC(=O)c1c(Sc2ccccc2)c2ccccc2n1C | - | - | - | . | - | -
C[C@@H]1CN([C@H](C)CO)C(=O)CCCn2nncc2CO[C@H]1CN(C)Cc1ccncc1 | - | - | - | . | - | -
CCOC(=O)c1sc(NC(=O)/C=C/c2cnn(CC)c2C)c(C(=O)OCC)c1C | 21µM | ? | - | - | ? | -
CCOC(=O)c1ccc(N2C(=O)c3n[nH]c(-c4ccco4)c3C2c2ccc(O)c(OC)c2)cc1 (stereo not given) | ? | ? | - | - | . | 10µM
COCn1c(=O)c2c(nc(SC3=NCCS3)n2Cc2ccccc2C)n(COC)c1=O | ? | 23µM | - | - | - | -
COc1ccc2oc(C(=O)N3CCN(c4ncccn4)CC3)c(C)c2c1 | - | - | - | - | - | -
O=C(NC(=S)Nc1ccc2c(c1)OCCO2)c1ccccc1F | - | - | - | - | ? | -
CCn1c(C(=O)N2CCC(C(=O)NCc3ccc4c(c3)OCO4)CC2)cc2sccc21 | 15µM | 23µM | - | - | - | -
Cc1ccc(C)c(N2CCN(C(=O)CCn3c(=O)[nH]c4ccccc4c3=O)CC2)c1 | 12µM | 16µM | - | - | . | ?
Cc1ccc(C)c(NC(=O)CCc2nnc3ccc(N4CCCCC4)nn23)c1 | - | ? | - | - | - | -
CCOC(=O)c1c(-c2ccccc2)oc2ccc(NS(=O)(=O)c3ccc(C)cc3C)cc12 | ? | ? | - | . | . | ?
O=C1c2ccccc2-c2onc3c(NCCO)cc(NC4CCCCC4)c1c23 | ? | 18µM | - | - | . | 11µM
CC[C@H](C)C(=O)O[C@H]1CCC=C2C=C[C@H](C)[C@H](CC[C@@H]3C[C@H](O)CC(=O)O3)C21 (stereo not given in full) | . | . | . | - | . | .
COc1ccc2c(Sc3ccc(Cl)cc3)c(C(=O)NCCCN3CCCCC3)[nH]c2c1 | 23.1µM | 23.1µM | 15.8µM | - | . | ?
SMILES | TDP1 cell noCPT | DT40 TDP1 CPT | HepG2 tox | TDP1 block | IL-1B inflam inh | TGFb SMAD3 inh
O=C(CSc1nnc(Cc2ccccc2)c(=O)[nH]1)Nc1ccccc1 | ? | - | - | -[0.505 µM] | - | -
CCN(CC)c1cc(C)c2cc(NC(=O)c3ccccc3OC)ccc2n1 | 16.4µM | ? | - | - | . | -
CCO[C@H]1OC(C(=O)N2CCOCC2)=C[C@@H](c2ccc(C(F)(F)F)cc2)[C@@H]1CCCO | ? | 0.52µM | - | - | - | -
CCn1c(SCc2cccnc2)nc2c1c(=O)n(C)c(=O)n2C | - | - | - | - | - | -
COc1cccc(NC(=O)CN(C)C(=O)C(CCSC)NC(=O)c2ccco2)c1 (stereo not given) | - | - | - | - | - | -
COc1ccc(OCCn2c(C(C)Oc3ccccc3)nc3ccccc32)cc1 (stereo not given) | ? | ? | - | - | . | 12.6µM
Cc1ccc(NS(=O)(=O)c2cccc(C(=O)OCC(=O)NCc3ccco3)c2)cc1 | ? | ? | - | - | - | -
CCc1ccc(-n2cnc3cc(C(=O)NCc4ccc(C)cc4)ccc32)cc1 | 15µM | 15µM | - | - | . | -
Cc1nc(-c2ccccc2)sc1C(=O)NS(=O)(=O)c1ccc(CN2CCN(c3ccccc3)CC2)cc1 | - | - | . | . | - | .
